Screens deposited in PubChem BioAssay by several laboratories.
Only some compounds are listed: those with a hit (about 3% of all), similar ones and a draw of the others.
Mot1-301 SUMO: SUMOylation pathway inhibition by Mot1-301 growth rescue; growth rescue, % at 18.8 µM; 320,000 tested, 1% active; S. cerevisiae Mot1-301 growth rescue, ATP luminescence, 38.5C; percent above DMSO median, 100 means doubled; AID 2716;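 active means every valid replicate shows activation above 250% relative to neutral control wells; inactive means the rest, any valid replicate at or below 250%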
CHT inh: human CHT choline transport inhibition. Q9GZV3. CHT-expressing cells, membrane potential dye, choline response; stronger effect = lower value. B-score at 10 µM. 310,000 tested, 0.86% active;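 active means B-score over 3 SD under the library average, and starting fluorescence ratio not unusually high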;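 further: choline stimulus applied at its EC90 after an EC20 pre-addition; B-score computed on integrated fluorescence ratio after choline addition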
Target sequence (Q9GZV3 whole entry, looked up): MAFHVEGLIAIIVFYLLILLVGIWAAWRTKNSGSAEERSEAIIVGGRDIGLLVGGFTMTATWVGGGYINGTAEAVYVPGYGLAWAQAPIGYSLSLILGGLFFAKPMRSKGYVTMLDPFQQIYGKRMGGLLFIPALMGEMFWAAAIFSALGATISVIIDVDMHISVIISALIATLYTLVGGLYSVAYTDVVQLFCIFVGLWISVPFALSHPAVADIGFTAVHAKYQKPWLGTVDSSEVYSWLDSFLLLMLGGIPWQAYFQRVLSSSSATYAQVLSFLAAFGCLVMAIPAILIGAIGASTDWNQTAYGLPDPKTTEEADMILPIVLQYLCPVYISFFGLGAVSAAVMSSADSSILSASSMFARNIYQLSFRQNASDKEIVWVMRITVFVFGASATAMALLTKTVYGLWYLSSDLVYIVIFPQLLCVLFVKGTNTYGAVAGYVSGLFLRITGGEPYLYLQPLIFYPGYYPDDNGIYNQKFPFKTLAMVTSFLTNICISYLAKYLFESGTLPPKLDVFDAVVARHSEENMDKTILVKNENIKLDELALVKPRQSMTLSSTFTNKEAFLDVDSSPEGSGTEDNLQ
NALP1 yeast inh: inhibitors of NALP1 inflammasome in yeast; S. cerevisiae NALP1/ASC/caspase-1 growth, X-gal OD620, 72 h; inhibition, % at 10 µM; 280,000 tested, 0.61% active; in the data active means inhibition mostly above about 24%, no sharp cut-off; inactive means mostly below about 32%
A1 inh: inhibitors of the anti-apoptotic protein A1, read as caspase activation. 330,000 tested, 0.066% active. caspase activation, % (no concentration beside the values). MEF A1-2A-BIM cells, Caspase-Glo 3/7 luminescence, 3 h; percent of clofoctol response, vehicle zero;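 active means over half of replicate activation scores above 10%, or exactly half above 10 with the replicate mean above 10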
NLRP3 yeast inh: inhibitors of NALP3 inflammasome in yeast. inhibition, % at 10 µM. Yeast reconstituted NLRP3/ASC/caspase-1, beta-gal luminescence, 24 h. 330,000 tested, 0.39% active. AID 2825;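 active means inhibition of 50% or more; inactive means inhibition below 50%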
CHT allo act: allosteric activators of human choline transporter CHT | AID 488977 | Q9GZV3 | CHT-expressing cells, membrane potential dye, choline EC20; stronger effect = higher value; LV-AA mutant CHT in HEK293 cells | 310,000 tested, 0.49% active | B-score at 10 µM;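 active means initial fluorescence not abnormally high and integrated response B-score, plate-corrected, over 3 SD above library mean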
CHT inh conf: confirmation of human choline transporter CHT inhibitors | shares compounds with CHT inh | CHT-expressing cells, choline membrane potential dye; LV-to-AA substituted CHT, HEK293 cells | CHT activity remaining % of control (stronger effect = lower value), % at 10 µM | 2,400 tested, 70% active;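 active means choline transporter activity left, mean of duplicates at 10 µM, below buffer-only control mean minus 3 SD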;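 further: depolarization triggered by choline at its EC90 following an EC20 pre-addition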
HEK293 CHT ctr: counter-screen for CHT inhibitors: effect in parental HEK293 cells. shares compounds with CHT inh. 2,400 tested, 4% active. membrane potential dye, choline response; active = decrease or increase beyond buffer ±3SD. membrane potential ratio readout (active if shifted either direction beyond buffer ±3SD; no single direction) at 10 µM;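 further: parental cells lack the transporter so any hit is non-specific; ratio is peak minus trough fluorescence over baseline after EC90 choline challenge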
Large screens that a line does not name were inactive (follow-up assays come after a bar, where shown).

OC[C@H]1OC(O)[C@H](O)[C@@H]1O (some centres not stated)	none (no result: NALP1 yeast inh)
CC#CCN(CC#CC)S(=O)(=O)c1ccc(-n2cnnn2)c(OC)c1	CHT inh -6.77 | CHT inh conf 59.2% | HEK293 CHT ctr inactive
O=C1NC(=O)/C(=C/c2cccc3ccccc23)S1	CHT inh -5 | CHT inh conf 62% | HEK293 CHT ctr inactive
Cc1nc2nc(C)c(NS(=O)(=O)c3ccc4c(c3)CCCC4)c(=O)n2[nH]1	none
CC1CN(CC(=O)Nc2cccc(C(=O)Nc3cccc(C(F)(F)F)c3)c2)CC(C)O1 (configuration not stated)	none
CCOc1ccc(S(=O)(=O)Nc2cccc(C(=O)NCC(c3ccccc3)N(C)C)c2)cc1 (configuration not stated)	CHT inh -7.6 (no result: NALP1 yeast inh) | CHT inh conf 16% | HEK293 CHT ctr inactive
CN1CCC(Oc2ccccc2Sc2ccccc2)CC1	none
COc1cccc2c1C(=O)CC1C2CCC2CC(=O)CCC21C (configuration not stated)	none (no result: NALP1 yeast inh)
CN1CCS/C1=C\C=C1/SC(=S)N(CC(=O)O)C1=O	none (no result: Mot1-301 SUMO, CHT inh, A1 inh, NLRP3 yeast inh, CHT allo act)
Cc1ccc(C(=O)C[n+]2cc(Br)cc(Br)c2)cc1	CHT inh -13 | CHT inh conf 21% | HEK293 CHT ctr inactive
CC(C)(C)NCC(O)c1cc(O)cc(O)c1 (configuration not stated)	CHT inh -5.9 (no result: NLRP3 yeast inh) | CHT inh conf 45% | HEK293 CHT ctr inactive
CCCOc1ccc(C(CC(=O)O)NC(=O)CC(c2ccccc2)c2ccccc2)cc1 (configuration not stated)	CHT inh -6.8 | CHT inh conf 24% | HEK293 CHT ctr inactive
Cc1c(NCc2cc(Cl)cc(Cl)c2O)c(=O)n(-c2ccccc2)n1C	CHT inh -5 | CHT inh conf inactive | HEK293 CHT ctr inactive
COC(=O)N1c2ccccc2C=Cc2ccccc21	none
O=c1cc(-c2ccccc2)c2c(O)cc(O)cc2o1	CHT inh -5 | CHT inh conf 50% | HEK293 CHT ctr inactive
CCCCCc1nnc(NC(=O)c2ccc(N3CCCC3=O)cc2)s1	none (no result: NALP1 yeast inh)
CC(C)(C)NCC(O)Cn1cc(C=O)c2ccccc21 (configuration not stated)	CHT inh -5.7 | CHT inh conf 50% | HEK293 CHT ctr inactive
CCOC(=O)C1CCN(Cc2c(O)c3ccccc3oc2=O)CC1	CHT inh -5.9 | CHT inh conf 65% | HEK293 CHT ctr inactive
N/C(=N\OS(=O)(=O)c1ccc2ccccc2c1)c1ccccn1	none (no result: Mot1-301 SUMO, CHT inh, A1 inh, NLRP3 yeast inh, CHT allo act)
CCn1cc(CNC(=O)c2cc(COc3ccc(F)cc3F)on2)cn1	none | CHT inh conf 68.7% | HEK293 CHT ctr inactive
CCOC(=O)c1ccc(-c2c(-c3ccccc3OC)sc3ccc(OC)cc23)cc1F	none (no result: CHT inh, NALP1 yeast inh, CHT allo act)
CC(NC(=O)CN(Cc1ccccc1)S(=O)(=O)c1ccccc1)c1cccnc1 (configuration not stated)	none (no result: CHT inh, NALP1 yeast inh, CHT allo act)
COC(=O)N/N=C/c1cc(C)n(-c2ccccc2)c1C	CHT inh -8.3 | CHT inh conf 23% | HEK293 CHT ctr inactive
CCCOc1ccc2ccccc2c1/C=C1\SC(=O)NC1=O	CHT inh -6.4 | CHT inh conf inactive | HEK293 CHT ctr inactive
CSc1ccccc1NC(=O)CN(C)C(=O)Cn1c(=O)oc2ccccc21	none (no result: NALP1 yeast inh)
CCOC(=O)C1CCN(Cc2c(O)ccc3ccccc23)CC1	none
Cc1cc(-c2nc3cccnc3s2)ccc1NS(=O)(=O)c1ccc2c(c1)OCCO2	CHT inh -7.3 | CHT inh conf inactive | HEK293 CHT ctr inactive
CC(C)(C)[C@H]1CCC(=O)N([C@H](CN=[N+]=[N-])Cc2ccccc2)CC1	CHT inh -5.15 | CHT inh conf inactive | HEK293 CHT ctr inactive
CC1CCC(C(C)C)C(OCC(O)CNC(C)c2ccccc2)C1 (configuration not stated)	none
Cc1cc(/C=N/NC(=O)c2ccncc2)c(C)n1-c1ccccc1	CHT inh -6.8 | CHT inh conf 30% | HEK293 CHT ctr inactive
O=C(O)c1cc([N+](=O)[O-])cc([N+](=O)[O-])c1N1CCN(c2cccc(C(F)(F)F)c2)CC1	CHT inh -5.3 | CHT inh conf inactive | HEK293 CHT ctr inactive
CC(C)OCCCNC(=O)C(NS(=O)(=O)c1ccc2c(c1)c(=O)n(C)c(=O)n2C)c1ccccc1 (configuration not stated)	none
Cc1ccc[n+](CC(=O)Nc2cc(C(F)(F)F)ccc2N2CCOCC2)c1	CHT inh -8 | CHT inh conf 25% | HEK293 CHT ctr inactive
CCc1cccc(CC)c1NC(=O)c1cccc(NC(=O)c2ccccc2)c1	CHT inh -5.63 | CHT inh conf 64.6% | HEK293 CHT ctr inactive
CCOC(=O)c1oc2nc(CC(C)C)c3c(c2c1N)CCCC3	CHT inh -11 | CHT inh conf 13% | HEK293 CHT ctr inactive
CCc1ccc(-n2c(C)cc(/C=N/NC(=O)OC)c2C)cc1	CHT inh -8.6 | CHT inh conf 62% | HEK293 CHT ctr inactive
CCc1cccc(CC)c1NC(=O)c1cccc(S(=O)(=O)N2CCN(C)CC2)c1	CHT inh -5.82 | CHT inh conf 38.9% | HEK293 CHT ctr inactive
COc1ccc(CNC(=O)COc2cc3c(c4oc(=O)cc(C)c24)CCC(C)(C)O3)cc1	none
Cc1ccc(-c2cc(-c3ccccc3)no2)c(O)c1	none (no result: NLRP3 yeast inh)
CCOC(=O)c1c(CCl)nc2ccccc2c1C	CHT inh -8.9 | CHT inh conf 68% | HEK293 CHT ctr inactive
CCn1c(Cc2ccccc2)nnc1SCC(=O)Nc1nc2ccccc2s1	none
O=C(NCC(c1cccnc1)N1CCN(c2ccccc2F)CC1)c1cccc(Cl)c1 (configuration not stated)	CHT inh -6.9 | CHT inh conf inactive | HEK293 CHT ctr inactive
CN(CC1CCCN(CCc2ccc(Cl)cc2)C1)C(=O)C(=O)c1ccco1 (configuration not stated)	none
COc1cc2c(cc1OC)/C(=C/C(=O)c1ccccc1F)NCC2	CHT inh -5.3 | CHT inh conf 52% | HEK293 CHT ctr inactive
